A selection: hits, their analogues and other compounds. The true share with any hit is near 12%.
PLK1 PBD inh: blocks phosphopeptide binding to human PLK1 polo-box domain; P53350; Potency, µM, inactives show max response, negative = inhibition, usual class: inhibitors; AID 720504; Plk1 PBD binding of FITC phosphopeptide, fluorescence polarization; 360,000 compounds, 2.8% hits; further: potency means the concentration at half of the fitted maximal effect; series mostly up to about 57 µM; on the % scale 0 is the no-effect control and ±100 the full control effect; nearly all actives have a fitted effect of over 65% in size
PI5P4Ka inh: PI5P4K alpha (human) kinase inhibition | P48426 | PI5P4Kalpha enzyme, ADP-Glo luminescence, 60 min; stronger effect = lower value | max response, % | 330,000 compounds, 1.2% hits; active means max response of -50% or lower; inconclusive means between -30% and -50%; inactive means -30% or higher; further: value at the top dose of about 77 µM; on the % scale 0 is the no-effect control and ±100 the full control effect
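Controls without substrate or without enzyme flank wells where PI5P4Kalpha converts substrate using 5 microM ATP (final). Incubation lasts 60 minutes at room temperature; ADP formed is read by ADP-Glo luminescence.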
JMJD2A Tudor: inhibitors of human JMJD2A Tudor domain; AlphaScreen JMJD2A-Tudor / H3K4me3 peptide binding; 390,000 compounds, 4.4% hits; AID 504339; Potency, µM (highest dose often 114 µM), for the others: top-dose activity change, negative = inhibition, actives largely listed as inhibitors; further: potency means the concentration at half of the fitted maximal effect; on the % scale 0 is the no-effect control and ±100 the full control effect; nearly all actives have a fitted effect of over 50% in size
BAZ2B block: inhibitors of human BAZ2B bromodomain | Q9UIF8 | AlphaScreen BAZ2B-H3K14Ac peptide displacement | Potency, µM (series often up to 114 µM), for inactives: at the top dose activity change, negative = inhibition, hits mostly inhibitors | 360,000 compounds, 4.4% hits | AID 504333; further: potency means the concentration at half of the fitted maximal effect; on the % scale 0 is the no-effect control and ±100 the full control effect; nearly all actives have a fitted effect of over 60% in size
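AlphaScreen displacement of biotin-H3(5-23)K14Ac peptide (50 nM final) from BAZ2B (50 nM final) in PBS pH 7.4, 0.01% Tween-20; complex preformed 30 min RT, then compounds (top 110 uM) 30 min RT, beads 20 min dark.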
G9a inh: blocks human histone lysine methyltransferase G9a | G9a H3K9 monomethylation, AlphaScreen, 2 h | Potency, µM (doses to about 102 µM), for inactives: at the top dose activity, negative = inhibition, actives largely listed as inhibitors | 350,000 compounds, 8.8% hits | AID 504332; further: potency means the concentration at half of the fitted maximal effect; on the % scale 0 is the no-effect control and ±100 the full control effect; nearly all actives have a fitted effect of over 75% in size
Target sequence (Q96KQ7 913-1193 limits assumed): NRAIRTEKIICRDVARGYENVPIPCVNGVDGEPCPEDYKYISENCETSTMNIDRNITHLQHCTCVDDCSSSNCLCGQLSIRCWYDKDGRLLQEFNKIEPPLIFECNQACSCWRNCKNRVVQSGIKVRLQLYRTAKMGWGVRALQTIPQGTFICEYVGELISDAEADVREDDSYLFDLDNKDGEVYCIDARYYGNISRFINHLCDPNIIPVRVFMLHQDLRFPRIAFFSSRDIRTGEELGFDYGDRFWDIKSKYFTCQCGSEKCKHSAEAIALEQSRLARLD
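AlphaScreen read-out: biotin-H3K9 peptide (500 nM) methylation by 20 nM enzyme with 20 uM SAM, 2 h at room temperature after 15 min compound preincubation; anti-monomethyl H3K9 antibody plus donor/acceptor beads, 10 min dark.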
HP1b binding inh: HP1-beta chromodomain-methylated histone interaction inhibition | P83916 | AlphaScreen HP1-beta / biotin-H3K9me3 peptide binding | Potency, µM (titrated, usually from 114 µM), without a hit: top-dose activity change, negative = inhibition, usual class: inhibitors | 390,000 compounds, 0.56% hits | AID 540317; further: potency means the concentration at half of the fitted maximal effect; nearly all actives have a fitted effect of over 70% in size
Target sequence (P83916 whole entry, looked up): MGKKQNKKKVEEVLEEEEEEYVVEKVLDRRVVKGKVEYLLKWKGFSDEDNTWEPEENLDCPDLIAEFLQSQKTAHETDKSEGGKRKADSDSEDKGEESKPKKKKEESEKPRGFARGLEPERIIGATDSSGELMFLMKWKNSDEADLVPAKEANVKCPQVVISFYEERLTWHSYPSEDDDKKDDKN
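Compound inhibition of the preformed complex between 50 nM HP1-beta and 50 nM biotinylated H3K9me3 peptide was read by AlphaScreen. Buffer was PBS pH 7.4 with 0.01% Tween-20. Incubations ran 30 min at room temperature, with 10 ug/mL donor/acceptor beads.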
* hit, by the source's call; ? = inconclusive; nt = no result given; [ ] = remark or other dose. Unless noted, the call rests on the fitted dose curve; in most records, active means well fitted curve in the direction sought with a large enough effect; inconclusive means small, poorly fitted or top-dose-only effect, or another doubt; inactive means no such curve, though single readings can be large; an effect the other way counts as inactive or inconclusive.

SMILES | PLK1 PBD inh | PI5P4Ka inh | JMJD2A Tudor | BAZ2B block | G9a inh | HP1b binding inh
COCCNCCCCSc1ccc(Cl)cc1 | -20% | 2 | 8.9µM* | 56µM* | nt | -35%
CC(C)(C)c1c(Cl)c(O)c(-c2ccccc2)c(=O)n1-c1ccccc1 | -21% | 3 | 50µM* | 18µM* | nt | ?
Cc1cccc(NC(=O)c2ccc(C(=O)c3ccccc3)cc2)n1 | -3% | -3 | 0% | 2% | 7.9µM* | 42%
CCOC(=O)C[C@H]1c2ccccc2S(=O)(=O)N1c1cccc(OC)c1 | -8% | 2 | -22% | nt | nt | 40%
CC(C(=O)NCCN1CCOCC1)(c1ccccc1)c1ccccc1 | -3% | 0 | -12% | -16% | -7% | 10%
Cc1ccc(N=Nc2c(C)[nH]n(-c3ccccc3)c2=O)c(C)c1 | 8.4µM* | ? | 11µM* | 13% | -14% | 22µM*
Cc1ccc(-n2c(=O)cc(N3CCN(C(=O)c4ccco4)CC3)[nH]c2=O)cc1 | -13% | -8 | -16% | 8% | 45µM* | 12%
O=C(NCc1ccccc1)C(c1ccc(-c2ccccc2)cc1)N1CCN(C(=O)C2CCCO2)CC1 (stereo not drawn) | -16% | 2 | nt | nt | nt | nt
CCOC(=O)c1c(N)nn(C(=O)C(C)(C)C)c1-c1ccccc1 | 0% | 5 | -10% | 4% | ? | 43%
COc1ccc(-c2nc3cnc(N4CCN(C)CC4)nc3n(CCC#N)c2=O)cc1 | nt | nt | nt | nt | 2%[12.7 µM] | nt
Cc1ccc(NC(=O)c2c(NC(=O)c3ccco3)sc3c2CCC(C(C)(C)C)C3)c(C)c1 (stereo not drawn) | nt | nt | -10% | 7% | -7%[59 µM] | 21%
Cc1nn(-c2ccccc2)c(=S)c2ccccc12 | 0% | 3 | 7% | ? | 13µM* | 37%
CCC(C)[C@H](N)c1nnc(SCC(=O)c2ccc(Cl)cc2)o1 (stereo partly drawn) | -11% | nt | -26% | -1% | -13% | 16%
COc1ccccc1Nc1nc(-c2cccc([N+](=O)[O-])c2)cs1 | -2% | 23 | ? | ? | ? | -14%
Cc1c(N(C)S(=O)(=O)c2cccc(C(=O)NCC3CCCO3)c2)c(=O)n(-c2ccccc2)n1C (stereo not drawn) | -8% | 8 | 1% | 20% | -8%[0.501 µM] | 13%
O=C(NCc1ccc2c(c1)OCO2)c1nc(S(=O)(=O)Cc2ccccc2F)ncc1Cl | 13µM* | -3 | 6% | -36% | 18µM* | 37%
COc1ccccc1N1C(=O)CC(Sc2n[nH]c(-c3cccc(C)c3)n2)C1=O (stereo not drawn) | 13µM* | 1 | 2.8µM* | -30% | 1µM* | ?
COc1ccc(N2CCN(CCCn3c(=S)[nH]c4ncccc4c3=O)CC2)cc1 | -11% | 15 | -35% | -3% | ? | 15%
COc1ccc(C(=O)NC(=S)Nc2cccc3cc(O)ccc23)cc1OC | ? | -30 | -31% | ? | nt | -22%
O=C(C=Cc1cccc(O)c1)c1ccccc1O | 1.7µM* | 8 | ? | nt | nt | -9%
CC(C)(C)OC(=O)NCc1nnc(C(C(=O)OCc2ccccc2)c2ccccc2)s1 (stereo not drawn) | nt | nt | -18% | nt | nt | nt
COc1ccc(C(=O)O)cc1S(N)(=O)=O | 5% | -3 | -3% | -17% | -26% | 7%
CCN1CCN(CCCNC(=O)c2ccc3c(c2)NC(=O)/C(=C\c2cccc(C)c2)S3)CC1 | -3% | -27 | ? | ? | 35µM* | 15%
CC1(C(=O)Nc2ccc3c(c2)OCO3)CCN1C(=O)c1ccco1 (stereo not drawn) | -4% | -4 | nt | nt | nt | nt
O=C(N/N=C/c1cccc(OC(=O)N2CCOCC2)c1)c1cccs1 | -2% | 3 | 1% | -4% | 0%[59 µM] | 22%
CSCCC(NC(=O)c1cc([N+](=O)[O-])ccc1Cl)C(=O)O (stereo not drawn) | -7% | 3 | -8%[57.1 µM] | 13% | 79µM* | 47%
O=[N+]([O-])c1ccc(SCc2c(F)cccc2Cl)nc1 | -6% | 2 | 56µM* | ? | nt | -21%
